Records with an inconclusive call do not appear. Unmarked numbers belong to inactive results. Calls of active or inactive are those of the source. Calls come from the whole dose curve; as a rule, active = well fitted cell-killing curve with a large enough effect; inconclusive = small, poorly fitted or top-dose-only effect, or effect the other way; inactive = no such curve, though single readings can be large or run the other way.
Assays:
[1] = Quantitative High-Throughput drug screen in 47 multiple myeloma cell lines against the NCATS MIPE library collection: OCIMY1_PLB cell viability assay (AID 1918979); note: nearly all actives have a fitted effect of over 35% in size
Method in brief: (§1)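 qHTS format: cells plated (500/well), pin-dosed with MIPE 4.0 compounds, kept 48 h at 37 °C. Readout was CellTiter-Glo luminescence, median RLU.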

[2] = Quantitative High-Throughput drug screen in 47 multiple myeloma cell lines against the NCATS MIPE library collection: MM1S_ATCC cell viability assay (AID 1918980); note: nearly all actives have a fitted effect of over 45% in size
Method in brief: as §1

[3] = Quantitative High-Throughput drug screen in 47 multiple myeloma cell lines against the NCATS MIPE library collection: MM1R_ATCC cell viability assay (AID 1918981); note: nearly all actives have a fitted effect of over 35% in size
Method in brief: as §1

[4] = Quantitative High-Throughput drug screen in 47 multiple myeloma cell lines against the NCATS MIPE library collection: KMS28PE_JCRB cell viability assay (AID 1918983); note: nearly all actives have a fitted effect of over 35% in size
Method in brief: as §1

[5] = Quantitative High-Throughput drug screen in 47 multiple myeloma cell lines against the NCATS MIPE library collection: L363_DSMZ cell viability assay (AID 1918984); note: nearly all actives have a fitted effect of over 40% in size
Method in brief: as §1

[6] = Quantitative High-Throughput drug screen in 47 multiple myeloma cell lines against the NCATS MIPE library collection: KMS34_JCRB cell viability assay (AID 1918985); note: nearly all actives have a fitted effect of over 40% in size
Method in brief: as §1

[7] = Quantitative High-Throughput drug screen in 47 multiple myeloma cell lines against the NCATS MIPE library collection: OCIMY7_PLB cell viability assay (AID 1918987); conditions: OCI-MY7 myeloma viability, CellTiter-Glo ATP, 48 h; viability (% of DMSO): at 45.8 µM (top of the series); note: nearly all actives have a fitted effect of over 65% in size
Method in brief: as §1

[8] = Quantitative High-Throughput drug screen in 47 multiple myeloma cell lines against the NCATS MIPE library collection: OCIMY5_PLB cell viability assay (AID 1918988); note: nearly all actives have a fitted effect of over 65% in size
Method in brief: as §1

[9] = Quantitative High-Throughput drug screen in 47 multiple myeloma cell lines against the NCATS MIPE library collection: OPM1_PLB cell viability assay (AID 1918989); note: nearly all actives have a fitted effect of over 40% in size
Method in brief: as §1

[10] = Quantitative High-Throughput drug screen in 47 multiple myeloma cell lines against the NCATS MIPE library collection: XG6_PLB cell viability assay (AID 1919865); note: nearly all actives have a fitted effect of over 40% in size
Method in brief: as §1

[11] = Quantitative High-Throughput drug screen in 47 multiple myeloma cell lines against the NCATS MIPE library collection: XG1_PLB cell viability assay (AID 1919866); note: nearly all actives have a fitted effect of over 35% in size
Method in brief: as §1

[12] = Quantitative High-Throughput drug screen in 47 multiple myeloma cell lines against the NCATS MIPE library collection: PE2_PLB cell viability assay (AID 1919869); note: nearly all actives have a fitted effect of over 35% in size
Method in brief: as §1

[13] = Quantitative High-Throughput drug screen in 47 multiple myeloma cell lines against the NCATS MIPE library collection: PCM6_Riken cell viability assay (AID 1919870); note: nearly all actives have a fitted effect of over 30% in size
Method in brief: as §1

[14] = Quantitative High-Throughput drug screen in 47 multiple myeloma cell lines against the NCATS MIPE library collection: RPMI8226_ATCC cell viability assay (AID 1919871); note: nearly all actives have a fitted effect of over 30% in size
Method in brief: as §1

[15] = Quantitative High-Throughput drug screen in 47 multiple myeloma cell lines against the NCATS MIPE library collection: OPM2_DSMZ cell viability assay (AID 1919872); note: nearly all actives have a fitted effect of over 30% in size
Method in brief: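 We plated 500 myeloma cells per well, pinned in MIPE 4.0 compounds, and incubated for 48 hours at 37C. ATP was then quantified with CellTiter-Glo, with DMSO and media-only wells defining 100% and 0%.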

[16] = Quantitative High-Throughput drug screen in 47 multiple myeloma cell lines against the NCATS MIPE library collection: SKMM1_PLB cell viability assay (AID 1919863); conditions: SKMM1 myeloma viability, CellTiter-Glo ATP, 48 h; viability: hits give low values; note: nearly all actives have a fitted effect of over 35% in size
Method in brief: as §1

[17] = Quantitative High-Throughput drug screen in 47 multiple myeloma cell lines against the NCATS MIPE library collection: U266_ATCC cell viability assay (AID 1919864); note: nearly all actives have a fitted effect of over 35% in size
Method in brief: as §1

[18] = Quantitative High-Throughput drug screen in 47 multiple myeloma cell lines against the NCATS MIPE library collection: VP6_DJ cell viability assay (AID 1919867); note: nearly all actives have a fitted effect of over 40% in size
Method in brief: as §1

[19] = Quantitative High-Throughput drug screen in 47 multiple myeloma cell lines against the NCATS MIPE library collection: UTMC2_PLB cell viability assay (AID 1919868); conditions: CellTiter-Glo ATP luminescence, 48 h; viability (% of DMSO control): at 45.8 µM (top of the series); note: nearly all actives have a fitted effect of over 55% in size
Method in brief: as §1

[20] = Quantitative High-Throughput drug screen in 47 multiple myeloma cell lines against the NCATS MIPE library collection: LP1_DSMZ cell viability assay (AID 1918982); note: nearly all actives have a fitted effect of over 35% in size
Method in brief: as §1
Potency is the fitted concentration of half-maximal effect.

SMILES | Potency [1] | Potency [2] | Potency [3] | Potency [4] | Potency [5] | Potency [6] | Potency [7] | Potency [8] | Potency [9] | Potency [10] | Potency [11] | Potency [12] | Potency [13] | Potency [14] | Potency [15] | Potency [16] | Potency [17] | Potency [18] | Potency [19] | Potency [20]
CN1[C@H]2CC(OC(=O)[C@@H](CO)c3ccccc3)C[C@H]1[C@H]1O[C@H]12 (some centres not stated) | inactive | inactive | inactive | inactive | inactive | inactive | inactive | inactive | inactive | inactive | inactive | inactive | inactive | inactive | inactive | – | – | – | – | –
CC(C=CC(=O)NO)=C[C@@H](C)C(=O)c1ccc(N(C)C)cc1 | 0.372 µM (active) | 0.187 µM (active) | 0.132 µM (active) | 0.296 µM (active) | 0.132 µM (active) | 0.0833 µM (active) | 0.148 µM (active) | 0.166 µM (active) | 0.332 µM (active) | 0.469 µM (active) | 0.332 µM (active) | 0.59 µM (active) | 0.469 µM (active) | 0.332 µM (active) | 0.833 µM (active) | 0.166 µM (active) | 0.209 µM (active) | 0.372 µM (active) | 0.235 µM (active) | –
CCOC(=O)[C@@H](N)Cc1ccc(-c2cc(O[C@H](c3ccc(Cl)cc3-n3ccc(C)n3)C(F)(F)F)nc(N)n2)cc1 | 18.7 µM (active) | 2.96 µM (active) | 14.8 µM (active) | 20.9 µM (active) | 10.5 µM (active) | 16.6 µM (active) | 11.8 µM (active) | 18.7 µM (active) | 23.5 µM (active) | 16.6 µM (active) | 23.5 µM (active) | 23.5 µM (active) | 18.7 µM (active) | 20.9 µM (active) | 18.7 µM (active) | 23.5 µM (active) | 23.5 µM (active) | 26.4 µM (active) | – | –
CC(C)n1cnc2c(NCCc3ccc(O)cc3)nc(-c3csc4ccccc34)nc21 | 20.9 µM (active) | 0.743 µM (active) | 7.43 µM (active) | – | – | 20.9 µM (active) | 7.43 µM (active) | 1.66 µM (active) | 23.5 µM (active) | 3.72 µM (active) | 3.72 µM (active) | – | 10.5 µM (active) | – | – | 20.9 µM (active) | 2.35 µM (active) | 8.33 µM (active) | 10.5 µM (active) | 16.6 µM (active)
CCC(C=C[C@@H]1OC(=O)C=C[C@H]1C)=C[C@H](C)CC=CC(C)=C[C@@H](C)C(=O)[C@@H](C)[C@H](O)[C@@H](C)CC(C)=CC(=O)O | 0.0277 µM (active) | 0.0156 µM (active) | 0.0098 µM (active) | 0.0247 µM (active) | 0.0078 µM (active) | 0.022 µM (active) | 0.0392 µM (active) | 0.0098 µM (active) | 0.0311 µM (active) | 0.0156 µM (active) | 0.0247 µM (active) | 0.0196 µM (active) | 0.0098 µM (active) | 0.0311 µM (active) | 0.0277 µM (active) | 0.022 µM (active) | 0.0247 µM (active) | 0.0139 µM (active) | – | –
C[C@@H](Oc1ccc2[nH]nc(C=Cc3cnn(CCO)c3)c2c1)c1c(Cl)cncc1Cl | 11.8 µM (active) | 6.62 µM (active) | 2.64 µM (active) | 4.18 µM (active) | – | 0.209 µM (active) | 0.148 µM (active) | 6.62 µM (active) | – | 0.662 µM (active) | 0.0935 µM (active) | 0.148 µM (active) | 4.18 µM (active) | 1.32 µM (active) | 0.296 µM (active) | 26.4 µM (active) | 23.5 µM (active) | 1.32 µM (active) | – | 20.9 µM (active)
CN[C@@H]1C[C@H]2O[C@@](C)([C@H]1OC)n1c3ccccc3c3c4c(c5c6ccccc6n2c5c31)C(=O)N[C@H]4O | 0.935 µM (active) | 0.332 µM (active) | 0.372 µM (active) | 0.833 µM (active) | – | 0.372 µM (active) | – | 0.264 µM (active) | 0.0935 µM (active) | 0.0833 µM (active) | 0.148 µM (active) | 0.118 µM (active) | 0.148 µM (active) | 2.09 µM (active) | 1.05 µM (active) | 5.9 µM (active) | 1.05 µM (active) | – | – | 1.05 µM (active)
N[C@H]1CN(c2c(F)cc3c(=O)c(C(=O)O)cn(C4C[C@@H]4F)c3c2Cl)CC12CC2 (some centres not stated) | inactive | inactive | inactive | – | inactive | – | inactive | – | inactive | – | inactive | inactive | inactive | – | – | – | – | inactive | – | inactive
CCOC(=O)N1CCN([N+]([O-])=NOc2ccc([N+](=O)[O-])cc2[N+](=O)[O-])CC1 | 7.43 µM (active) | 1.87 µM (active) | 1.18 µM (active) | 1.32 µM (active) | – | 0.935 µM (active) | 0.526 µM (active) | 1.32 µM (active) | 1.18 µM (active) | 2.64 µM (active) | 0.418 µM (active) | 1.48 µM (active) | 0.743 µM (active) | 13.2 µM (active) | – | – | 2.64 µM (active) | 2.35 µM (active) | 0.526 µM (active) | 2.64 µM (active)
N#Cc1cc(NC(=O)Nc2nnc(-c3ccncc3)s2)ccc1-c1cn[nH]c1 | inactive | 5.26 µM (active) | inactive | 16.6 µM (active) | – | – | – | 14.8 µM (active) | inactive | – | – | inactive | inactive | inactive | inactive | – | – | – | – | inactive

Reference: PubChem BioAssay (NCATS)
